VLA-4 agonist: allosterically activates the human VLA-4 integrin. 24,000 tested, under 10 active. activation, % at 10 µM (by protocol). Jurkat cells, LDV-FITC binding, flow cytometry. AID 528. P13612;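 active = fluorescent ligand binding to cells raised by more than 40% of the manganese-induced maximum; inconclusive = compound's own fluorescence above 85% of the ligand control signal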;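 note: 0% = ligand binding without compound and 100% = manganese-stimulated maximal binding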
FPRL1 binder: ligands of human FPRL1, also counter-screen for FPR ligands; P25090; FPRL1-expressing cells, fluorescent ligand binding inhibition, flow cytometry; inhibition, % (no concentration beside the values); 0.3% of 24,000 active; AID 441;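 note: 0% = buffer alone and 100% = receptor blocker peptide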
LNCaP diff act: promotes differentiation of LNCaP prostate cells; flow cytometry side scatter, 4 d; side scatter shift, % at 10 µM; 0.56% of 24,000 active;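 active = side scatter shift above 30%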;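 note: androgen-responsive LNCaP prostate cancer cells in charcoal-stripped serum medium; percent of cells past a gate set so DMSO wells show 10% shift; higher shift means more granular cells and more differentiation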
Jurkat autofluor: compound fluoresces in Jurkat cells, VLA-4 screen interference | compound autofluorescence, flow cytometry; stronger effect = higher value; 1 = vehicle-only cell background | fluorescence ratio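 (tested at 10 µM compound in the well)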 | 0.61% of 24,000 active;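 active = fluorescence ratio above 2.44, which is 1 plus 3 SD of all ratios; inconclusive = signal too bright to measure linearly, ratio around 10 or more; inactive = fluorescence ratio below 2.44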;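 note: green fluorescence of cells measured with 488 nm excitation and 530 nm emission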
VLA-4 antagonist: inhibition of LDV-FITC ligand binding to human VLA-4 integrin; AID 529; 0.2% of 24,000 active; Jurkat cells, LDV-FITC binding with Mn2+, flow cytometry; 100% = Mn2+-driven binding gain fully reversed; inhibition, % at 10 µM (by protocol);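 active = inhibition above 50%; inconclusive = compound itself fluorescent, judged against control cell fluorescence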;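 note: 0% = Mn2+ stimulated cells lacking compound and 100% = ligand binding without Mn2+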
FPR ligand: binds the human formylpeptide receptor FPR; FPR-expressing cells, fluorescent ligand binding, flow cytometry; inhibition, % (test concentration not listed); 0.74% of 24,000 active; AID 440;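 note: 0% = buffer wells and 100% = receptor blocker peptide wells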
Target sequence (P21462 whole entry, looked up): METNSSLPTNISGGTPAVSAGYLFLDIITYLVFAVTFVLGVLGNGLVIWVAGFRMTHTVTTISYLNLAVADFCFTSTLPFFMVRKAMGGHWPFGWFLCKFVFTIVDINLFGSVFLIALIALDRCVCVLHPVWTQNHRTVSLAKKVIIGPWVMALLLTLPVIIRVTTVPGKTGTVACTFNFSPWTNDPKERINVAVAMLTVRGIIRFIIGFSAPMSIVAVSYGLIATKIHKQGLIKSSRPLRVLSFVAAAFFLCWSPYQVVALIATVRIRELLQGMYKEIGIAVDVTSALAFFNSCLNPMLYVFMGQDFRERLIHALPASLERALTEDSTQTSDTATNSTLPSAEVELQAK
* marks the source's active call; other numbers are inactive results; ? = inconclusive; . = no result shown. A selection: hits, their analogues and other compounds. The true share with any hit is near 1.9%. Cut-off read from the data, not from the text of the source, unless noted: active = inhibition above about 30%; inconclusive = no clear call, values can overlap the other calls; inactive = below that.

SMILES | VLA-4 agonist | FPRL1 binder | LNCaP diff act | Jurkat autofluor | VLA-4 antagonist | FPR ligand
Cc1ccc(Nc2nc(C3CC3)cs2)cc1 | ? | 8 | 14 | 1.4 | ? | 34*
O=C(NCC1CCCO1)c1sc(=S)n2c1[nH]c(=O)c1ccc(C(=O)N3CCCCC3)cc12 (stereo unspecified) | -1 | -1 | 11 | 1 | -37 | -1
CCOc1ccccc1NC(=O)c1ccc(F)c(S(=O)(=O)N2CCC3(CC2)OCCO3)c1 | ? | -5 | 19 | 1.1 | ? | 0
COc1ccc(-c2cc(C(F)(F)F)nc(N3CCN(Cc4ccccc4)CC3)n2)cc1OC | -4 | 75* | 4 | 1.1 | -3 | 8
CC1CCN(CCCNC(=O)c2coc3nc4ccccc4nc23)CC1 | ? | -4 | 6 | 2.4 | ? | -2
Cc1nc(C)c(C(=O)C2=C(O)C(=O)N(CCCn3ccnc3)C2c2ccccc2)s1 (stereo unspecified) | 0 | 4 | 9 | 1.1 | -16 | 1
CCCOc1ccc(C2C(C(=O)c3ccco3)=C(O)C(=O)N2CCN2CCOCC2)cc1OC (stereo unspecified) | . | -4 | . | . | . | 20
COc1ccc(C2C(C(=O)c3ccco3)=C(O)C(=O)N2CCOCCO)cc1OC (stereo unspecified) | . | 4 | . | . | . | -4
CCOC(=O)CSc1nnc(CNC(=O)c2ccc(OC)c(OC)c2)n1C | -3 | 1 | 12 | 1 | -12 | 0
CCCCC1(Cc2cccc([N+](=O)[O-])c2)C(=O)N(c2ccccc2)N(c2ccccc2)C1=O | -5 | . | . | . | 26 | .
COc1ccc(-c2cc(-c3ccc(F)cc3)nc(N3CCN(C)CC3)n2)cc1 | 3 | -2 | 48* | 0.96 | 0 | 0
COCCCN1C(=O)C(O)=C(C(=O)c2ccco2)C1c1ccc(Br)cc1 (stereo unspecified) | 4 | -4 | 8 | 1 | -10 | 48*
COc1ccc(Cn2nnc3c(=O)[nH]c(C(=O)NCCc4ccc(F)cc4)nc32)cc1OC | -8 | 3 | 12 | 1.1 | -30 | 9
CCCOc1ccc(/C(O)=C2/C(=O)C(=O)N(CCCn3ccnc3)C2c2ccco2)cc1 (stereo unspecified) | . | 2 | . | . | . | 4
CCCCOc1ccc(CC(=O)NO)cc1 | 6 | 1 | 1 | 1 | -20 | 2
COc1ccc(C2C(C(=O)c3ccco3)=C(O)C(=O)N2CCc2ccccc2)cc1OC (stereo unspecified) | . | -6 | . | . | . | 80*
COc1ccc(C)cc1NC(=O)C1CCCCC1C(=O)O (stereo unspecified) | . | 26 | . | . | . | 32*
CCOc1cc2[nH]c(=O)n(CCCCC(=O)NC3CCCCCC3)c(=O)c2cc1OCC | -10 | 8 | 9 | 0.95 | 66* | 0
Cc1nn(Cc2ccc(F)cc2)c(C)c1NC(=O)c1cc(-c2ccc3c(c2)OCO3)on1 | -12 | 2 | 30* | 1.1 | 5 | 0
Cc1cc(/C=c2/sc3nc4ccccc4n3c2=O)c(C)n1-c1ccccn1 | ? | -19 | 14 | 3.7* | ? | -13
CCc1nnc(NC=C2C(=O)OC(C)(C)OC2=O)s1 | 2 | -1 | 3 | 0.97 | -4 | 1
CCOC(=O)c1cc2c(=O)n3cccc(C)c3nc2n(Cc2ccco2)c1=NC(=O)c1cccnc1 | ? | -7 | 9 | 5.5* | ? | 0
Cc1ccc(CS(=O)(=O)CCC(=O)N2CCOCC2)cc1 | 2 | -1 | 7 | 1 | -13 | -2
COc1ccc(-c2nc3c(c(=O)n(C)c(=O)n3C)n2CC2CC(c3ccccc3)=NO2)cc1OC (stereo unspecified) | 0 | -4 | 3 | 1.2 | -2 | 0
Cc1ccc(C(=O)C2=C(O)C(=O)N(CCCn3ccnc3)C2c2ccc(OC(C)C)cc2)o1 (stereo unspecified) | . | -2 | . | . | . | 65*
CN(C)c1ccc(/C=c2\sc3nc(-c4ccccc4)nn3c2=O)cc1 | ? | . | 5 | 8.2* | ? | .
c1ccc2c(c1)nc(Nc1ccc3c(c1)OCO3)c1nnnn12 | ? | -10 | 14 | 3.2* | ? | -12
Cc1cccn2c(=O)c3cc(C(=O)NCc4ccccc4)c(=N)n(CCCN4CCOCC4)c3nc12 | ? | -2 | 58* | 1.1 | ? | 4
O=C(CC(=O)N1CCN(c2ccccn2)CC1)Nc1ccc2nc3n(c(=O)c2c1)CCCCC3 | 0 | -4 | 4 | 1.1 | 5 | -2
COc1ccc(OC)c(NC(=O)[C@H]2CC=CC[C@H]2C(=O)O)c1 | 2 | 3 | 12 | 0.9 | -2 | 3
